Test results: PubChem BioAssay (Tox21)
Unmarked numbers belong to inactive results. Inconclusive results are not listed. A call without a number means that no potency is given here. Active and inactive are the calls of the source. Unless noted, the call rests on the fitted dose curve; in most records, active means well fitted curve in the direction sought with a large enough effect in the repeat runs; inconclusive means weak or mixed curves; inactive means no such curve, though single readings can be large; an effect the other way counts as inactive or inconclusive. Non-standard residues stand in square brackets, D forms with d. Residues, ends and D or L forms follow the SMILES beside them. *: point of attachment. Sta = CC(C)C[C@H](N)[C@@H](O)CC(=O)O; Isovaleryl = CC(C)CC(=O)*

Test: qHTS assay to identify small molecule phospholipidosis (PLD) inducers (AID 1259344; active means well fitted curve in the direction sought with a large enough effect; an effect the other way counts as inactive or inconclusive; further: potency means the concentration at half of the fitted maximal effect)
Conditions: HepG2 phospholipidosis, LipidTOX Red imaging, 24 h; series mostly up to 38.3 µM
Procedure, shortened: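 HepG2 cells grown on collagen I take up LipidTOX Red while exposed to compound for 24 h; after fixation they are imaged at 20x and pit metrics are extracted.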

Row | Structure (SMILES) | Potency | PLD induction
1 | COc1cc(OC)cc(OC)c1 | inactive | –
2 | COC(=O)C(c1ccccc1Cl)N1CCc2sccc2C1 (configuration not stated) | inactive | –
3 | CC(=O)SC[C@@H](C)C(=O)N1CCC[C@H]1C(=O)N[C@@H](Cc1ccccc1)C(=O)O | 3.55 µM (active) | –
4 | CC(C)(C)C(=O)NCCCC(=O)O | inactive | –
5 | COc1cc(C(=O)NC2CCCNC2)cc(OC)c1OC (configuration not stated) | inactive | –
6 | CC(C)CC(=O)N[C@H](C(=O)N[C@H](C(=O)N[C@@H](CC(C)C)[C@@H](O)CC(=O)N[C@@H](C)C(=O)N[C@@H](CC(C)C)[C@@H](O)CC(=O)O)C(C)C)C(C)C (Isovaleryl-VV[Sta]A[Sta]-OH) | inactive | –
7 | O=C(O)CCC(=O)Nc1ccc(S(=O)(=O)Nc2nccs2)cc1 | inactive | –
8 | CC(=O)Nc1ccc(S(=O)(=O)Nc2cc(C)on2)cc1 | – | 3.97% [at 7.66 µM]

Test: qHTS assay to identify small molecule HDAC inhibitors (AID 1259364); further: nearly all actives have a fitted effect of over 45% in size; further: potency means the concentration at half of the fitted maximal effect; on activity change, negative = inhibition: top concentration of the series differs between compounds
Conditions: HCT-116 HDAC-Glo I/II luminescence, 2 h; series mostly up to 92.4 µM
Procedure, shortened: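 Luminescence from a cell-permeant luminogenic class I/II HDAC substrate reports endogenous deacetylase activity in intact HCT-116 cells treated with compounds for 2 h.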

Row | Structure (SMILES) | Potency | activity change, negative = inhibition
9 | CCCC(=O)C(CC)Sc1ccoc1C (configuration not stated) | inactive | –
10 | CCNC(=O)C(C)OC(=O)Nc1ccccc1 (configuration not stated) | inactive | –
11 | COc1cc(OC)cc(OC)c1 | inactive | –
12 | c1cc2ccc3ccc4ccc5cccc6c(c1)c2c3c4c56 | – | -0.743% [at 3.27 µM]
13 | COc1cc(S(N)(=O)=O)cc(C(=O)O)c1OC | inactive | –
14 | CCOCCOCCOC(C)=O | inactive | –
15 | COC(=O)C(c1ccccc1Cl)N1CCc2sccc2C1 (configuration not stated) | inactive | –
16 | CCCCC(CC)COC(=O)CC#N (configuration not stated) | inactive | –
17 | CCCCCCCC(=O)N(C)C | inactive | –
18 | CC(C)=CCC/C(C)=C\C#N | inactive | –
19 | CC(C)(C)c1ccc(N)cc1 | inactive | –
20 | CCCC(=O)CC | inactive | –
21 | CC1=C(O)C(=O)CO1 | inactive | –
22 | CC(=O)SC[C@@H](C)C(=O)N1CCC[C@H]1C(=O)N[C@@H](Cc1ccccc1)C(=O)O | inactive | –
23 | Cc1cc2c(cc1CC(=O)c1sccc1S(=O)(=O)Nc1onc(C)c1Cl)OCO2 | inactive | –
24 | CC(C)(C)C(=O)NCCCC(=O)O | inactive | –
25 | COC(=O)c1ccccc1Cl | inactive | –

Row | Structure (SMILES) | Potency | activity change, negative = inhibition
26 | CC/C=C/CCCCCCCCCCOC(C)=O | inactive | –
27 | C=CCN(CC=C)CC=C | inactive | –
28 | C=CCON/C(CCC)=C1\C(=O)CC(C)(C)C(C(=O)OC)=C1O | inactive | –
29 | CC/C=C\CCCCCCCCCCOC(C)=O | inactive | –
30 | Cc1cc(O)c(Cl)cc1C | inactive | –
31 | CCOC(=O)c1ccc(N(C)C)cc1 | 9.69 µM (active) | –
32 | CCC(C)(C)C | inactive | –
33 | O=C(O)CCCCCCCCCC(=O)O | inactive | –
34 | COc1cc(C(=O)NC2CCCNC2)cc(OC)c1OC (configuration not stated) | inactive | –
35 | CCC(C)SSC(C)CC (configuration not stated) | inactive | –
36 | O=S(=O)(O)CC(O)CCl (configuration not stated) | inactive | –
37 | O=Cc1ccccc1S(=O)(=O)O | inactive | –
38 | CC(C)C(=O)Nc1cccc(C2CN3CCSC3=N2)c1 (configuration not stated) | inactive | –
39 | CC(C)CC(=O)N[C@H](C(=O)N[C@H](C(=O)N[C@@H](CC(C)C)[C@@H](O)CC(=O)N[C@@H](C)C(=O)N[C@@H](CC(C)C)[C@@H](O)CC(=O)O)C(C)C)C(C)C (Isovaleryl-VV[Sta]A[Sta]-OH) | inactive | –
40 | O=C(O)CCC(=O)Nc1ccc(S(=O)(=O)Nc2nccs2)cc1 | inactive | –
41 | CC(C)C(C)C | inactive | –
42 | CC(=O)Nc1ccc(S(=O)(=O)Nc2cc(C)on2)cc1 | inactive | –

Test: qHTS assay to identify small molecule HDAC inhibitors - cell viability counter screen (AID 1259365); further: nearly all actives have a fitted effect of over 50% in size
Conditions: HCT-116 viability, CellTiter-Glo ATP luminescence, 2 h; series mostly up to 92.4 µM
Procedure, shortened: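 Wild-type HCT-116 cells were seeded at 1,500 per well, incubated overnight at 37 C, then exposed to compounds in DMSO for 2hr. Viability was read by CellTiter-Glo luminescence after 30min at room temperature.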

Row | Structure (SMILES) | outcome | activity change, negative = cytotoxicity
43 | CCCC(=O)C(CC)Sc1ccoc1C (configuration not stated) | inactive | –
44 | CCNC(=O)C(C)OC(=O)Nc1ccccc1 (configuration not stated) | inactive | –
45 | c1cc2ccc3ccc4ccc5cccc6c(c1)c2c3c4c56 | – | 2.08% [at 3.27 µM]
46 | COc1cc(S(N)(=O)=O)cc(C(=O)O)c1OC | inactive | –
47 | CCOCCOCCOC(C)=O | inactive | –
48 | COC(=O)C(c1ccccc1Cl)N1CCc2sccc2C1 (configuration not stated) | inactive | –
49 | CCCCCCCC(=O)N(C)C | inactive | –
50 | CC(C)=CCC/C(C)=C\C#N | inactive | –
51 | CCCC(=O)CC | inactive | –
52 | CC(=O)SC[C@@H](C)C(=O)N1CCC[C@H]1C(=O)N[C@@H](Cc1ccccc1)C(=O)O | inactive | –
53 | Cc1cc2c(cc1CC(=O)c1sccc1S(=O)(=O)Nc1onc(C)c1Cl)OCO2 | inactive | –
54 | CC(C)(C)C(=O)NCCCC(=O)O | inactive | –
55 | O=CN1CCCCC1 | inactive | –
56 | COC(=O)c1ccccc1Cl | inactive | –
57 | CC/C=C/CCCCCCCCCCOC(C)=O | inactive | –
58 | C=CCON/C(CCC)=C1\C(=O)CC(C)(C)C(C(=O)OC)=C1O | inactive | –
59 | Nc1cc(S(=O)(=O)O)ccc1O | inactive | –
60 | CC/C=C\CCCCCCCCCCOC(C)=O | inactive | –
61 | CCOC(=O)c1ccc(N(C)C)cc1 | inactive | –
62 | O=C(O)CCCCCCCCCC(=O)O | inactive | –
63 | CCC(C)SSC(C)CC (configuration not stated) | inactive | –
64 | O=S(=O)(O)CC(O)CCl (configuration not stated) | inactive | –
65 | O=Cc1ccccc1S(=O)(=O)O | inactive | –
66 | CC(C)C(=O)Nc1cccc(C2CN3CCSC3=N2)c1 (configuration not stated) | inactive | –
67 | CC(C)CC(=O)N[C@H](C(=O)N[C@H](C(=O)N[C@@H](CC(C)C)[C@@H](O)CC(=O)N[C@@H](C)C(=O)N[C@@H](CC(C)C)[C@@H](O)CC(=O)O)C(C)C)C(C)C (Isovaleryl-VV[Sta]A[Sta]-OH) | inactive | –
68 | O=C(O)CCC(=O)Nc1ccc(S(=O)(=O)Nc2nccs2)cc1 | inactive | –
69 | Cc1ccc(Br)cc1 | inactive | –
70 | CC(C)C(C)C | inactive | –
71 | CC(=O)Nc1ccc(S(=O)(=O)Nc2cc(C)on2)cc1 | inactive | –
72 | C=CC(=O)OCC[N+](C)(C)C | inactive | –
